Laboratory results reported in PubChem BioAssay (NCI).
About 83,000 compounds went through this panel and 20% of them were active in at least one assay; those are over-represented in the sample as a whole.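 Negative percent growth values reflect cell death: -40 means 40% of the cells present at the start died, and -100 means all died.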 Calls of active or inactive are those of the source. The calls were made as follows: active = growth percent below 10; inactive = the rest.

What was measured:
Test in all cases: NCI-60 one-dose screen, 48 h (100 = growth as untreated, 0 = no growth, -100 = all killed)
Conditions in all cases: 10 µM unless noted
T-47D breast = test system: T-47D breast
BT-549 breast = test system: BT-549 breast
MDA-MB-435 melanoma = test system: MDA-MB-435 melanoma
SW-620 colon = test system: SW-620 colon
MCF7 breast = test system: MCF7 breast
HCT-116 colon = test system: HCT-116 colon
HCC-2998 colon = test system: HCC-2998 colon
KM12 colon = test system: KM12 colon

Measured: growth

CCN1CCN(C(=O)[C@]23CCC(C)(C)C[C@H]2C2=CC[C@@H]4[C@@]5(C)CC/C(=N/O)C(C)(C)[C@@H]5CC[C@@]4(C)[C@]2(C)CC3)CC1
inactive: T-47D breast 36.6% | BT-549 breast 87.2% | MDA-MB-435 melanoma 66.1% | SW-620 colon 22.4% | MCF7 breast 37.5% | HCT-116 colon 19% | HCC-2998 colon 90.4% | KM12 colon 72.1%

O=C1c2ccccc2NC(c2cn(-c3ccccc3)nc2-c2cccs2)N1Cc1ccccc1 (configuration not stated)
inactive: T-47D breast 54.9% | BT-549 breast 88.5% | MDA-MB-435 melanoma 97.5% | SW-620 colon 97.3% | MCF7 breast 72% | HCT-116 colon 65.9% | HCC-2998 colon 95.1% | KM12 colon 83.7%

N#C/C(=C\c1ccc(-c2ccccc2)o1)c1nc(-c2ccco2)cs1
inactive: BT-549 breast 94.6% | MDA-MB-435 melanoma 99.2% | SW-620 colon 99.2% | MCF7 breast 17.6% | HCT-116 colon 87% | HCC-2998 colon 32.1% | KM12 colon 48.1%
active: T-47D breast -26%

Cc1nn2c(-c3nc4cc(Cl)c(Cl)cc4[nH]3)c(-c3ccc(F)cc3)nc2s1
inactive: BT-549 breast 44.2% | MDA-MB-435 melanoma 26.6% | SW-620 colon 39.5% | MCF7 breast 40.1% | HCC-2998 colon 75.8% | KM12 colon 39.3%
active: T-47D breast -0.149% | HCT-116 colon 2.83%

COc1cccc(-c2nn(-c3ccccc3)cc2-c2ccnc(NCCCN)c2)c1
active: MDA-MB-435 melanoma -6.82%
inactive: T-47D breast 59.1% | BT-549 breast 68.6% | SW-620 colon 43.5% | MCF7 breast 41.8% | HCT-116 colon 45.1% | HCC-2998 colon 65.6% | KM12 colon 71.9%

CC(=O)O[C@H]1CC[C@]2(C)[C@H]3C(=O)C=C4[C@@H]5C[C@](C)(C(=O)N6CCCNCC6)CC[C@]5(C)CC[C@@]4(C)[C@]3(C)CC[C@H]2C1(C)C
inactive: BT-549 breast 86.9% | HCC-2998 colon 11.2% | KM12 colon 13.4%
active: T-47D breast -49.6% | MDA-MB-435 melanoma -14.9% | SW-620 colon -88.7% | MCF7 breast -88.7% | HCT-116 colon -95.3%

CC1(C)CC[C@]2(CO)CC[C@]3(C)C(=CC[C@@H]4[C@@]5(C)CC[C@H](NCO)C(C)(C)[C@@H]5CC[C@]43C)[C@@H]2C1
active: T-47D breast 4.47% | MDA-MB-435 melanoma -5.37% | SW-620 colon -71.9% | MCF7 breast -26.3% | HCT-116 colon -78.2% | HCC-2998 colon 6.82% | KM12 colon -80.7%
inactive: BT-549 breast 59.1%

O=Cc1nc2ccccc2[nH]1
inactive: T-47D breast 91.9% | BT-549 breast 101% | MDA-MB-435 melanoma 107% | SW-620 colon 101% | MCF7 breast 96.4% | HCT-116 colon 88.5% | HCC-2998 colon 107% | KM12 colon 99.8%

CC[C@]12C=CCN3CC[C@@]4(c5cc([C@H]6CCC(=O)N6)c(OC)cc5N(C)[C@H]4[C@@](O)(C(=O)OC)[C@@H]1OC(C)=O)[C@@H]32
inactive: T-47D breast 96.3% [2.5 µM] | BT-549 breast 113% [2.5 µM] | MDA-MB-435 melanoma 107% [2.5 µM] | SW-620 colon 108% [2.5 µM] | MCF7 breast 93.2% [2.5 µM] | HCT-116 colon 100% [2.5 µM] | HCC-2998 colon 110% [2.5 µM] | KM12 colon 111% [2.5 µM]

COC(=O)[C@]12CC[C@@H](C)[C@H](C)[C@@H]1C1=CC[C@@H]3[C@@]4(C)C(c5ncon5)=C[C@@](C)(CO)C4=CC[C@@]3(C)[C@]1(C)CC2
active: T-47D breast -0.698% | BT-549 breast 8.08% | MDA-MB-435 melanoma -24% | SW-620 colon -34.7% | MCF7 breast -63% | HCT-116 colon -83.1% | HCC-2998 colon -83.3% | KM12 colon -47.6%

O=S(=O)(NCCNc1cc(-c2cn(-c3ccccc3)nc2-c2cccc(O)c2)ccn1)c1ccc(Cl)cc1
inactive: T-47D breast 14.4% | BT-549 breast 50.7% | MDA-MB-435 melanoma 23.3% | SW-620 colon 32.8% | MCF7 breast 14.9% | HCT-116 colon 20.4% | KM12 colon 19.4%
active: HCC-2998 colon -42.8%

CCCCCCCN(CCCCCCC)C(=N)c1ccnc2ccccc12
active: T-47D breast -39.9% | MDA-MB-435 melanoma -88.5% | SW-620 colon -75.9% | MCF7 breast -62.2% | HCT-116 colon -83.7% | HCC-2998 colon -87% | KM12 colon -16.8%
inactive: BT-549 breast 56%

Cc1ccc(N(CC(=O)Nc2ccc(S(=O)(=O)NC3CCN(C)CC3)cc2)S(=O)(=O)c2ccc(Cl)cc2)cc1
active: MDA-MB-435 melanoma -44.3%
inactive: T-47D breast 58.4% | BT-549 breast 86.6% | SW-620 colon 10.1% | MCF7 breast 39% | HCT-116 colon 47.6% | HCC-2998 colon 30.4% | KM12 colon 61.2%

Cc1ccc(-c2nn(Cc3cn(-c4cc(C)nc5ccccc45)nn3)c3ncnc(N)c23)cc1
inactive: T-47D breast 19.6% | BT-549 breast 64.4% | MDA-MB-435 melanoma 50.2% | SW-620 colon 82.4% | MCF7 breast 34.6% | HCT-116 colon 53.8% | HCC-2998 colon 76.4% | KM12 colon 74.4%

C/C(Cc1ccc(Cl)cc1)=C(/c1ccc(Cl)cc1)c1ccc(OCCN2CCCC2)cc1
inactive: T-47D breast 66.3% | BT-549 breast 99.2% | MDA-MB-435 melanoma 82% | SW-620 colon 58.6% | MCF7 breast 31% | HCT-116 colon 30.7% | HCC-2998 colon 68.7% | KM12 colon 53.8%

Cn1cc(-c2nc(-c3c[nH]c4ncccc34)cs2)c2cc(Br)ccc21
inactive: T-47D breast 84% | BT-549 breast 99.8% | MDA-MB-435 melanoma 79.8% | SW-620 colon 95.8% | MCF7 breast 35.3% | HCT-116 colon 64.4% | HCC-2998 colon 99.8% | KM12 colon 62.5%

C=C(C)[C@@H]1CC[C@]2(C)[C@H](CC=C3[C@@H]4CC(C)(C)CC[C@]4(C(=O)OC)CC[C@]32C)[C@@]1(C)CC/C(N)=N/O
active: T-47D breast 6.99% | MCF7 breast 3.92% | HCC-2998 colon -53%
inactive: BT-549 breast 63.7% | MDA-MB-435 melanoma 80.5% | SW-620 colon 67.6% | HCT-116 colon 18.5% | KM12 colon 61%

CC(C)(C)n1cc(-c2ccnc(NCCCNS(=O)(=O)c3ccc(Cl)cc3)c2)c(-c2cccc(F)c2)n1
inactive: T-47D breast 46.5% | BT-549 breast 74.7% | MDA-MB-435 melanoma 85.6% | SW-620 colon 70.2% | MCF7 breast 60.5% | HCT-116 colon 51.9% | HCC-2998 colon 63.4% | KM12 colon 60.5%

O=C1/C(=C\c2ccco2)SC(=S)N1CCc1ccc(O)cc1
inactive: T-47D breast 67.6% | BT-549 breast 87.2% | MDA-MB-435 melanoma 93.7% | SW-620 colon 109% | MCF7 breast 114% | HCT-116 colon 96.1% | HCC-2998 colon 116% | KM12 colon 85.5%

COc1ccc(C(=O)c2ccc(C)cc2)c(OC)c1OC
active: MDA-MB-435 melanoma -25.2%
inactive: T-47D breast 90% | BT-549 breast 86.7% | SW-620 colon 33.6% | MCF7 breast 72.2% | HCT-116 colon 58.4% | HCC-2998 colon 75.9% | KM12 colon 47.2%

Cc1cccc(C)c1NC(=O)CSC(=S)N1CCCCC1
inactive: T-47D breast 85.4% | BT-549 breast 105% | MDA-MB-435 melanoma 110% | SW-620 colon 103% | MCF7 breast 97.8% | HCT-116 colon 99.7% | HCC-2998 colon 100% | KM12 colon 97.8%

CC(=O)Oc1ccccc1C(=O)/C=C/c1cccc([N+](=O)[O-])c1
inactive: T-47D breast 74.2% | BT-549 breast 104% | MDA-MB-435 melanoma 55.7% | SW-620 colon 43% | MCF7 breast 39.9% | HCT-116 colon 10.8% | HCC-2998 colon 101% | KM12 colon 34.7%

O=C1Nc2ccccc2/C1=C/c1cn(CCCn2c3ccccc3c(=O)c3ccccc32)c2ccccc12
inactive: T-47D breast 74.1% | BT-549 breast 84.6% | MDA-MB-435 melanoma 94.6% | SW-620 colon 98.4% | MCF7 breast 47.3% | HCT-116 colon 87% | HCC-2998 colon 96.3% | KM12 colon 88.3%

O=C1C(=O)c2ccccc2C(O)=C1CCCc1ccc(C2CCCCC2)cc1
inactive: T-47D breast 44% | BT-549 breast 52.6% | MDA-MB-435 melanoma 53.7% | SW-620 colon 36.8% | MCF7 breast 32.9% | HCT-116 colon 19.4% | HCC-2998 colon 29.5% | KM12 colon 24.2%

COc1ccc2[nH]cc(-c3nc(-c4c[nH]c5ncccc45)cs3)c2c1
inactive: T-47D breast 67.1% | BT-549 breast 36.8% | MDA-MB-435 melanoma 54% | SW-620 colon 19% | MCF7 breast 32.5% | HCT-116 colon 18.1% | HCC-2998 colon 70.4% | KM12 colon 25.3%

COc1ccc(-n2c(/C=C/c3ccc(O)c(OC)c3)cc(/C=C/c3ccc(O)c(OC)c3)nc2=O)cc1
inactive: T-47D breast 51.8% | BT-549 breast 30.9% | MDA-MB-435 melanoma 29.6% | SW-620 colon 29.8% | MCF7 breast 19.7% | HCT-116 colon 21.1% | HCC-2998 colon 94.9% | KM12 colon 42%

CN(CSc1ccc(Cl)cc1)c1ccc(CSc2ccc(Cl)cc2)cc1
inactive: T-47D breast 48.6% | BT-549 breast 51.4% | MDA-MB-435 melanoma 45.8% | SW-620 colon 67.5% | MCF7 breast 51.8% | HCT-116 colon 58.1% | HCC-2998 colon 85.3% | KM12 colon 46.1%

COc1cccc(NC(=O)c2sc3nc4c(cc3c2N)C(=O)CCC4)c1
active: MDA-MB-435 melanoma -37.2%
inactive: T-47D breast 51.9% | BT-549 breast 29.9% | SW-620 colon 23.6% | MCF7 breast 29.4% | HCT-116 colon 17.6% | HCC-2998 colon 19.9% | KM12 colon 16.6%

Cn1cc(-c2csc(-c3cn(CCNC(=O)OC(C)(C)C)c4ccccc34)n2)c2cccnc21
inactive: BT-549 breast 67.2% | MDA-MB-435 melanoma 74.5% | SW-620 colon 92.4% | MCF7 breast 39.4% | HCT-116 colon 81.1% | HCC-2998 colon 95.8% | KM12 colon 59.2%
active: T-47D breast -1.03%
